Only some compounds are listed: those with a hit (about 11% of all), similar ones and a draw of the others.
Sfp PPTase inh: blocks B. subtilis Sfp PPTase activity | 310,000 compounds, 3.5% hits | Potency, µM, for the others: largest response in the series, negative = inhibition, actives largely listed as inhibitors | Biochemical Sfp PPTase activity, qHTS;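 note: the enzyme is Sfp with the accession as filed and its product quenches rhodamine fluorescence; potency is the fitted concentration of half-maximal effect; 0% = enzyme reaction without inhibitor and -100% = no enzyme wells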
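Reaction rates are the 30-min fluorescence difference (ex 525, em 598 nm) in wells containing 15 nM Sfp, 5 uM rhodamine-CoA and 12.5 uM BHQ-2-YbbR at pH 7.6 with 10 mM MgCl2.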
Tau fluor counter: counter-screen for tau fibril formation inhibitors | 280,000 compounds, 0.93% hits | AID 1463 | Potency, µM (top dose mostly 57.7 µM), inactives show at the top dose activity change, negative = decrease | tau K18 P301L Alexa594 fluorescence, heparin fibrillization; note: potency is the fitted concentration of half-maximal effect; nearly all actives have a fitted effect of over 55% in size
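Human K18 P301L tau (15 uM unlabeled plus 0.24 uM Alexa 594-labeled, final) in 100 mM sodium acetate pH 7 was mixed with compound and 20 uM heparin and incubated 6 hr at 37 C.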
FBPA coupling cs: inhibits coupling enzyme system, counter-screen for aldolase hits; coupling enzyme system counterscreen, AmpLite Red fluorescence; activity change, negative = inhibition, % at 58.2 µM, hits read low; 290,000 compounds, 0.67% hits; in the data active = activity change below about -30%
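Activity here indicates interference with the coupling reaction, not aldolase inhibition. Compounds at 57.5 uM final met coupling enzymes for 10 min at RT; substrate and AmpLite Red detection followed, with a 525/598 nm fluorescence read after 20 min.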
Tau ThT inhib: inhibitors of human tau fibril formation, thioflavin T binding | recombinant tau K18 P301L, heparin-induced fibrillization, ThT fluorescence | Potency, µM (top dose mostly 57.4 µM), inactives show at the highest dose activity, negative = inhibition, most hits filed as inhibitors | 270,000 compounds, 2.1% hits | AID 1460; note: potency is the fitted concentration of half-maximal effect; nearly all actives have a fitted effect of over 55% in size
Target sequence (P10636 561-689 P618L limits assumed): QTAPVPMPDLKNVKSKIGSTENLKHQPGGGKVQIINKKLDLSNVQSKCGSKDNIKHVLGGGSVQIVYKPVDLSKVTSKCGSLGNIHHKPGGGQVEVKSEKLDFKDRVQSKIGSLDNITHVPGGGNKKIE
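Fibril formation assay: tau K18 P301L at 15 uM with trace Alexa 594 label, heparin inducer 20 uM, pH 7 sodium acetate buffer, 37 C for 6 hr; endpoint ThT signal.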
G9a inh: blocks human histone lysine methyltransferase G9a; Q96KQ7; G9a H3K9 monomethylation, AlphaScreen, 2 h; Potency, µM (top dose mostly 102 µM), for inactives: at the top dose activity, negative = inhibition, actives largely listed as inhibitors; 350,000 compounds, 8.8% hits; AID 504332; note: potency is the fitted concentration of half-maximal effect; nearly all actives have a fitted effect of over 75% in size
Target sequence (Q96KQ7 913-1193 limits assumed): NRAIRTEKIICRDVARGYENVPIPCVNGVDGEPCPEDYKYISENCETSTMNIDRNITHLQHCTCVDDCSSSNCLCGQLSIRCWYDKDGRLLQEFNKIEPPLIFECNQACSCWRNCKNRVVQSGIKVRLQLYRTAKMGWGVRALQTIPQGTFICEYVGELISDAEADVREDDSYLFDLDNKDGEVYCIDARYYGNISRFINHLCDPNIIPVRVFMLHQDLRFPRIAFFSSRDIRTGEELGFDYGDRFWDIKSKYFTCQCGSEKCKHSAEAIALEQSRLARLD
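Readings reflect AlphaScreen signal from monomethyl-H3K9 antibody detection. HMT at 20 nM; substrate b-H3K9 500 nM; cofactor SAM 20 uM; 2 h RT reaction; compounds tested as titrations in qHTS with 15 min preincubation.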
Tau fibril FP: tau fibrillization inhibition (FP). P10636. K18 P301L tau heparin fibrillization, Alexa594 FP, 6 h. Potency, µM (highest dose often 57.7 µM), for inactives: at the highest dose activity, negative = inhibition, actives largely listed as inhibitors. 280,000 compounds, 0.39% hits; note: potency is the fitted concentration of half-maximal effect; nearly all actives have a fitted effect of over 55% in size
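Recombinant K18 P301L […], labeled with Alexa 594 at 0.24 uM over 15 uM unlabeled; heparin inducer 20 uM final; 37 C, 6 hr; FP endpoint.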
The depositor's hits bear a star; u = inconclusive; x = no result given; [ ] = remark or other dose. Unless noted, calls come from the whole dose curve; as a rule, active = well fitted curve in the direction sought with a large enough effect; inconclusive = small, poorly fitted or top-dose-only effect, or another doubt; inactive = no such curve, though single readings can be large; an effect the other way counts as inactive or inconclusive. Unless noted, % is set by controls: 0 for no effect and ±100 for the full control effect.

SMILES	Sfp PPTase inh	Tau fluor counter	FBPA coupling cs	Tau ThT inhib	G9a inh	Tau fibril FP
CC(C)n1c(O)c(/C=C2\C=NN=C2c2ccccc2)sc1=S	17%	u	-1	-11%	u	14µM*
Cc1cc(NC(=O)CC(C)C)c(=O)n(Cc2ccccc2F)c1	-6%	x	-36*	x	x	x
CCn1c(=O)n(CC)c2cc(N3CCCCC3)c(NC(=O)Nc3cc(Cl)ccc3OC)cc21	x	-20%	x	-12%	u	u
O=C(CN1CCCCCC1)NCCc1ccc(F)cc1	u	-1%	1	-10%	8.9µM*	4%
CCOC(=O)c1c(C)[nH]c(C)c1S(=O)(=O)N1CCC(C(=O)NCc2ccc(F)cc2)CC1	x	-14%	x	-6%	-29%[59 µM]	-9%
COc1ccccc1Nc1nc(C)cs1	45µM*	u	0	22µM*	3%[2.33 µM]	u
CCc1ccc(N(C(=O)CCC(=O)Nc2cc(C)on2)C(C(=O)NC(C)(C)C)c2ccc(OC)cc2)cc1 (centres undefined)	17%	x	1	x	-4%	x
C=CCn1c(CCCOc2ccc(Cl)cc2Cl)nnc1SCC(=O)Nc1nccs1	14%	-5%	4	-3%	40µM*	1%
Cc1ccc(NC(=O)COC(=O)COc2ccc(Cl)cc2C)c([N+](=O)[O-])c1	0%	-29%	2	-16%	28µM*	15%
Cc1ccccc1Nc1cc(C)c2c(O)cccc2n1	-20%	u	-3	u	u	9%
O=C(Nc1ccc(OC(F)(F)F)cc1)C(NS(=O)(=O)c1cccc2nsnc12)c1ccccc1 (centres undefined)	x	u	x	-14%	-14%[59 µM]	u
COc1cccc(CNC(=O)CCc2nc3cc(S(=O)(=O)N4CCOCC4)ccc3n2C)c1	x	x	x	x	5%	x
FC(F)(F)C(Cl)Br (centres undefined)	23%	x	x	x	34%[59 µM]	x
Cc1ccc(C)c(SCC(=O)Nc2cc(S(=O)(=O)N3CCOCC3)ccc2C)c1	x	x	x	x	14µM*	x
CCc1nn(CC(=O)NC2CCN(Cc3ccccc3)CC2)c(=O)c2cc3cc(F)ccc3n12	4%	x	0	x	45µM*	x
COc1cccc(OC)c1OCCCCn1cnc2ccccc2c1=O	u	-8%	0	-14%	20µM*	-9%
CCOC(=O)c1c(NS(C)(=O)=O)sc2c1CCC(C)C2 (centres undefined)	-14%	-16%	8	u	56µM*	-1%
Cc1ccccc1C(=O)NCCc1sc(-c2ccc(Cl)cc2)nc1C	x	-10%	x	-9%	8%[59 µM]	-7%
O=c1c2ccccc2cnn1Cc1n[nH]c(=S)n1-c1ccc(Cl)cc1	13%	-4%	3	-7%	1.8µM*	4%
CC1CCCN(S(=O)(=O)c2ccc(C(=O)Nc3ccccc3-c3nc4ccccc4[nH]3)cc2)C1 (centres undefined)	19%	u	0	6%	36%[59 µM]	u
C=CCn1c(C)cc(C(=O)CSc2nc3ccccc3c(=O)[nH]2)c1C	u	-12%	0	u	50µM*	-13%
CCOc1ccc(NS(=O)(=O)c2ccc3[nH]cc(C(=O)NC(C)CC)c(=O)c3c2)cc1 (centres undefined)	13%	-8%	3	-7%	-7%	0%
CCC(=O)c1ccccc1OCCCn1cncn1	6%	-1%	3	-7%	-3%[59 µM]	6%
CCC(C)c1ccc(S(=O)(=O)Nc2cccnc2)cc1 (centres undefined)	4%	x	6	x	50µM*	x
COC(=O)c1c(-c2cccs2)csc1NC(=O)c1ccc(Cl)cc1	x	-28%	x	13µM*	2.2µM*	u
SMILES	Sfp PPTase inh	Tau fluor counter	FBPA coupling cs	Tau ThT inhib	G9a inh	Tau fibril FP
COc1cccc(C(=O)NC2CC3CCCC(C2)N3CC(=O)Nc2ccccc2)c1 (centres undefined)	-12%	-17%	-36*	u	-15%[12.7 µM]	0%
Cn1cnnc1SCC(=O)NN1C(=O)NC(C)(c2ccccc2)C1=O (centres undefined)	5%	5%	0	3%	22µM*	2%
COC(=O)c1c(-c2cccs2)csc1NC(=O)COc1ccccc1	x	u	x	20µM*	1.8µM*	u
CNc1ncncc1-c1ccccc1C(F)(F)F	u	x	0	x	u	x
COc1ccc(/C=N/NC(=O)c2ccc(Br)o2)cc1Cn1cc([N+](=O)[O-])cn1	-4%	-17%	0	-12%	-32%[59 µM]	1%
Cc1ccc(NC(=O)CSc2n[nH]c(-c3ccco3)n2)c(C)c1	-1%	0%	4	-7%	-3%	-2%
COc1ccccc1CN1CC2(CCN(C(=O)c3cccc(F)c3)CC2)C1	9%	x	2	x	0%[12.7 µM]	x
CS(=O)(=O)N(CC(=O)NCc1ccco1)Cc1ccc(Cl)cc1	28µM*	6%	1	-16%	u	-8%
COC(=O)C1=C(C)N(Cc2ccccc2)C(=NCc2ccc(OC)cc2)N[C@H]1c1cccc(F)c1	-7%	x	-3	x	79µM*	x
C=CCN(C(=O)CCC(=O)Nc1cc(C)on1)C(C(=O)NC(C)(C)CC)c1cccc(OC)c1OC (centres undefined)	5%	x	1	x	13%	x
COC(=O)Cn1cc(C#N)c2ccccc21	1%	-1%	-1	-6%	10µM*	-8%
CCC(=O)N1CCN(c2cc(N3CCN(C)CC3)c(F)cc2[N+](=O)[O-])CC1	15%	-2%	4	-10%	8%[59 µM]	4%
O=S(=O)(c1cccc2c(I)cccc12)N1CCCNCC1	-23%	-2%	-5	-4%	u	8%
CCN1/C(=C\C=C(C(C)=O)C(C)=O)Sc2ccccc21	-2%	-7%	-1	u	50µM*	10%
Cc1nc(NC(=S)NC(=O)c2cccs2)sc1C(=O)N(C)C	50µM*	-4%	1	-23%	u	-5%
CCCCCOc1ccccc1Cn1c(=O)oc2ccc(C)cc21	x	-8%	x	-13%	185%[59 µM]	-10%
Nc1nc(C(c2ccccc2)c2ccccc2)cs1	22%	x	0	x	-26%	x

From PubChem
